# Jurkat NFkB inh: inhibitors of the PMA/ionomycin-induced NF-kB reporter in Jurkat cells; AID 435003; PMA/ionomycin-induced NF-kB luciferase reporter, luminescence; actives 0.53% (n = 330,000); inhibition, % at 4 µM; in the data active = inhibition above about 50%
# Mdm2-MdmX inh: disrupts the human Mdm2-MdmX interaction | actives 3% (n = 330,000) | O15151+Q00987 | AID 485346 | SaOS-2 split-luciferase Mdm2/MdmX complementation, luminescence | inhibition, % at 8 µM;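 active = inhibition of at least 50% at 8 µM in the primary screen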
# Target sequence (O15151 whole entry, looked up): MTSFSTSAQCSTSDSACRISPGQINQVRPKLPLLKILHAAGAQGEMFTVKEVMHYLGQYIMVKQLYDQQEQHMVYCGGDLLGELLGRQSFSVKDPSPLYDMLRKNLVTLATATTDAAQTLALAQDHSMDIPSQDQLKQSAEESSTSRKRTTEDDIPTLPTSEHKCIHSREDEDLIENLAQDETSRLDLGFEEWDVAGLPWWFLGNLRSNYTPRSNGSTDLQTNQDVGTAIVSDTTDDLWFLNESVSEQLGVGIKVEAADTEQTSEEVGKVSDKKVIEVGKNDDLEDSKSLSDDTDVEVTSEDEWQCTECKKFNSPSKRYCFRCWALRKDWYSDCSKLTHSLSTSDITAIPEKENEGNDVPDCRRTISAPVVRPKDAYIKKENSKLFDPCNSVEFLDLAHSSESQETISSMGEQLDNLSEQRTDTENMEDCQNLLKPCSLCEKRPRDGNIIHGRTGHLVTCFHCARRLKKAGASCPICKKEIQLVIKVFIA
# Target sequence (Q00987 whole entry, looked up): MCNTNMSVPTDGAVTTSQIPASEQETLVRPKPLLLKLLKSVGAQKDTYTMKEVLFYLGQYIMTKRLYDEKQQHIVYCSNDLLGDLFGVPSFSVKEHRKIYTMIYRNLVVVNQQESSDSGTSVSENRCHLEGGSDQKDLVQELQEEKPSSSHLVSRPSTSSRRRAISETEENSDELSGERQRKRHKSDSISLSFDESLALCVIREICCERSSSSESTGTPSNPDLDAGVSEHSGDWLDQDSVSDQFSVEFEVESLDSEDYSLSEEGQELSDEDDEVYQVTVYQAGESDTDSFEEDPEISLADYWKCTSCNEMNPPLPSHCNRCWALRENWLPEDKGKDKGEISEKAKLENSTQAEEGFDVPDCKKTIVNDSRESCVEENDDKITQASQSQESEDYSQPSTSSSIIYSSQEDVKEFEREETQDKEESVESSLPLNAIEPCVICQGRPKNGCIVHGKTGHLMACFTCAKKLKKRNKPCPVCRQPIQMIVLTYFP
# CSC inhib: cancer stem cell inhibition; cancer stem cell-like cells viability, luminescence; inhibition, % at 7.5 µM; actives 1.1% (n = 300,000); AID 2717; in the data active = inhibition above about 75%; inconclusive = no clear call, values can overlap the other calls; tested in HMLE shEcad cells
# Gli-Sufu antag: blocks Gli-Sufu signaling in a luciferase reporter. inhibition, % at 5 µM. Sufu-KO-LIGHT fibroblasts, Gli luciferase reporter luminescence. actives 0.74% (n = 340,000);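 active = inhibition above about 55%, limit read from the data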;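 also: 0% = DMSO-treated cells and 100% = wells with medium but no cells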
# aSyn 5UTR inh: 5' untranslated region of α-synuclein, MLPCN primary screen | alpha-synuclein 5'UTR reporter, inhibitor activity | inhibition, % (tested at 7.5 µM) | actives 0.82% (n = 300,000) | AID 1813; in the data active = inhibition above about 60%; inconclusive = no clear call, values can overlap the other calls;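 also: H4 neuroglioblastoma cells stably carrying SNCA 5'UTR luciferase fusion; 0% = DMSO wells and 100% = positive control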
# 697 NFkB inh: inhibitors of the PMA/ionomycin-induced NF-kB reporter in 697 B cells | AID 435022 | 697 B-cell NF-kB luciferase reporter, 16 h | actives 0.33% (n = 330,000) | inhibition, % at 4 µM; in the data active = inhibition above about 35%
# Jurkat NFkB conf: inhibitors of the PMA/ionomycin-induced NF-kB reporter in Jurkat cells, retest; shares compounds with Jurkat NFkB inh; Jurkat NF-kB luciferase, 16 h; inhibition, % at 4 µM; actives 27% (n = 2,700); AID 435020;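 active = inhibition reaching about 45% at 4 µM in either replicate, limit read from the data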;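 also: plate controls were PMA/ionomycin stimulated DMSO wells for no effect and unstimulated DMSO wells for full effect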
# Starred values were filed as active, the others as inactive; ? = inconclusive; · = no result given. An excerpt weighted towards active compounds, which were near 4.5% of everything screened.
SMILES,Jurkat NFkB inh,Mdm2-MdmX inh,CSC inhib,Gli-Sufu antag,aSyn 5UTR inh,697 NFkB inh,Jurkat NFkB conf
Cn1cnnc1SCC(=O)Nc1ncc(C(F)(F)F)cc1Cl,0.6,5.1,11.2,-8.5,7.9,4.5,·
Cc1cc(C([O-])=C(C(=S)Nc2ccc(F)cc2)[n+]2ccccc2)c(C)n1-c1ccc(F)cc1,·,·,·,4.8,·,·,·
CC(C)c1ccc(-n2nc3ccc(N)cc3n2)cc1,-168.9,-182.5,8.6,-91.9,20.5,-95.2,-40.7
COc1ccccc1-c1nc(-c2ccc(Br)o2)no1,-175.0,-193.0,11.7,-32.4,-95.3,-216.3,-110.2
COc1ccccc1C(=O)N1CCN(c2cccc(Cl)c2)CC1,55.9*,46.8,8.2,10.2,64.4*,-35.5,33.2
CSc1ccc(CN2CCN(C(=O)c3ccc([N+](=O)[O-])cc3)CC2)cc1,53.4*,17.6,5.2,-9.1,0.2,-27.4,31.6
CC1(C)CC2CC(C)(CN2S(=O)(=O)c2ccc(C(=O)Nc3ccc(Cl)c(S(=O)(=O)N4CCOCC4)c3)cc2)C1 (stereo not drawn),48.8,33.8,19.3,13.4,34.6,4.9,·
COc1ccc(/C=N/n2cnc3scc(-c4cccs4)c3c2=O)cc1OC,-3.0,4.2,-7.4,25.5,22.3,1.6,·
CC1=C(C#N)C(c2cn(-c3ccccc3)nc2-c2cccs2)C(C#N)=C(C)N1,53.5*,16.8,-13.2,41.6,-12.7,-29.8,-7.9
Cc1cccn2c(=O)c3cc(C(=O)NCCN4CCOCC4)c(=N)n(CCN4CCOCC4)c3nc12,-19.6,22.6,·,11.0,-3.6,9.7,·
COc1ccc(NC(=O)C(Cl)=C(Cl)Cl)cn1,25.6,4.7,·,6.5,-54.2,24.8,·
CCn1c(C)nnc1SCC(=O)Nc1ccc(Cl)cc1,-22.1,9.3,-12.4,-8.2,-0.5,-8.7,·
COc1ccc(N2CC(O)=C(c3nc(-c4ccccc4)cs3)C2=N)cc1,-5.1,1.7,-24.8,15.7,4.9,10.6,·
COc1cccc(N2CCN(C(=O)c3ccc(CS(=O)c4ccc(Cl)cc4)o3)CC2)c1 (stereo not drawn),51.3*,45.8,49.1,20.4,107.3*,0.0,14.2
Cc1c(C(=O)OCC(C)C)[nH]c2c1C(=O)CC(c1cccs1)C2 (stereo not drawn),51.4*,47.3,53.6,36.6,48.2,-19.0,48.6
O=C(/C=C/Nc1ccc(F)cc1)c1ccc(Br)cc1,-163.1,-201.2,-1.9,-116.7,-180.7,-164.4,14.7
N#Cc1ccc(C(=O)Nc2ccc3ccccc3c2)cc1,-176.6,-110.9,0.5,22.1,-41.9,-199.6,-133.4
Cc1cccc(NC(=O)/C=C/c2cccs2)n1,-167.0,-72.8,5.1,-103.5,-108.5,-159.1,-66.6
Cc1cc(C)c(C#N)c(SCc2nnc(-c3ccccc3[N+](=O)[O-])o2)n1,-183.7,23.4,·,-88.9,19.1,-221.8,-123.8
Cc1cccc(NC(=S)NC2CCSc3ccccc32)c1 (stereo not drawn),7.4,10.5,7.4,-11.2,16.2,11.0,·
CCn1cc(/C=C(\NC(=O)c2ccc(OC)cc2)C(=O)N2CCOCC2)c2ccccc21,-7.1,6.2,-6.2,-3.6,27.8,-17.8,·
CCN1C(=O)[C@@H]2[C@@H](c3ccc(-c4ccc(Cl)c(Cl)c4)cc3)N3CCCC[C@@]3(C(=O)OC)[C@@H]2C1=O,19.8,34.5,5.0,-4.4,19.8,26.1,·
CC(=O)Nc1ccc(C)c(NS(=O)(=O)c2cccc(C(F)(F)F)c2)c1,-3.8,-6.0,10.7,4.3,-16.4,5.4,·
O=P(NC1CCCCC1)(c1ccccc1)c1ccccc1,·,·,·,7.5,·,·,·
O=C(Nc1cccnc1)c1cc2c(ccc3ccccc32)o1,-165.5,-165.3,-4.9,-108.4,-103.8,-5.4,-114.8
SMILES,Jurkat NFkB inh,Mdm2-MdmX inh,CSC inhib,Gli-Sufu antag,aSyn 5UTR inh,697 NFkB inh,Jurkat NFkB conf
CC(=O)O[C@H]1C(=O)[C@@]2(C)[C@H]([C@H](OC(=O)c3ccccc3)[C@]3(O)C[C@H](OC(=O)[C@H](O)C(NC(=O)c4ccccc4)c4ccccc4)C(C)=C1C3(C)C)[C@]1(OC(C)=O)CO[C@@H]1C[C@@H]2O (stereo partly drawn),58.8*,47.7,?,29.1,72.3*,-27.4,60.4*
Cc1cccc(C)c1NCC(=O)N1CCN(Cc2ccccc2)CC1,1.1,2.6,-11.0,-1.8,-1.6,13.6,·
Cc1ccc(C(=O)NC2CCC(C)CC2)s1 (stereo not drawn),-164.1,-95.2,-2.3,-93.3,-91.7,-156.8,-66.2
N#CC1(C(N)=O)OC12CCS(=O)(=O)c1ccccc12 (stereo not drawn),·,·,·,-30.9,·,·,·
COC(=O)c1sc2nc3c(cc2c1N)CCCC3,-152.7,-245.2,·,-147.0,-143.1,-97.3,-26.8
COc1cccc(-c2c(-c3cc(OC)cc(OC)c3)n(C)c3ccc(-c4cnc(OC)nc4)cc23)c1,-15.2,20.2,38.3,15.1,·,11.9,·
CCOc1ccc(C)cc1-n1nc2ccccc2n1,-18.0,-3.5,-5.3,3.9,-9.8,7.8,·
Oc1ccccc1C1NN=C(c2ccccc2)S1 (stereo not drawn),-174.8,-55.8,-5.9,-10.9,-80.1,-214.1,-121.2
Cc1sc(N)nc1-c1ccc(Oc2ccccc2)cc1,-9.2,-1.0,15.0,-20.2,-46.5,-14.8,·
CCOc1ccccc1CN1CCN(Cc2cc(=O)c3ccccc3[nH]2)CC1CCO (stereo not drawn),50.9*,48.1,7.0,13.1,-24.5,-12.7,17.3
CCOC(=O)c1[nH]c(C)c(/C(O)=C2\C(=O)C(=O)N(CCCN3CCOCC3)C2c2cccs2)c1C (stereo not drawn),54.8*,49.6,51.1,-3.9,-34.3,-25.1,11.9
CCOc1ccccc1NC(=O)COC(=O)c1nc2nccc(C)n2n1,8.6,-17.7,-22.0,4.1,·,6.2,·
Cc1ccc(C)c(N2CC(C(=O)O)CC2=O)c1 (stereo not drawn),-18.4,19.0,-8.8,-4.4,10.0,17.8,·
CCOC(=O)c1ccccc1NS(=O)(=O)c1ccc(OCC)cc1,61.6*,38.9,56.3,2.2,-14.0,-88.0,42.5
CCOC(=O)c1cccc(NC(=O)/C=C/c2ccc3c(c2)OCO3)c1,13.9,2.1,2.2,-68.5,105.8*,-37.7,·
COc1ccc(/C=N/NC(=O)CCSc2nc3ccccc3s2)cc1OC,6.5,-40.1,9.4,19.0,-3.8,-2.5,·
Fc1ccccc1-c1nc(-c2ccc(Cl)cc2)no1,-176.5,-147.2,-16.0,-125.4,-202.8,-246.6,-76.5
O=C(c1cc2cc3ccc(Cl)cc3nc2o1)N1CCCCCC1,-158.7,-130.4,·,-66.4,-94.8,-180.5,-90.5
CC(=O)Nc1ccc(OC(F)(F)C(F)C(F)(F)F)c(NC(C)=O)c1 (stereo not drawn),-2.3,1.0,-12.0,6.6,-13.5,-9.3,·
COc1ccc(C(C)=O)cc1COc1cccnc1[N+](=O)[O-],54.5*,31.8,43.1,22.2,-52.7,-17.6,1.3
CC(C)OC(=O)CSc1nc(Cc2ccccc2)nc2ccccc12,7.3,-5.5,-4.7,2.2,27.1,13.6,·
CCN(CC)CCCNc1nc2cc(OC)c(OC)cc2c2nc(-c3ccccc3)nn12,-66.7,41.5,14.0,12.5,-76.4,17.9,·
Cc1ccc(S(=O)(=O)N2C[C@@H]3[C@H]4CC[C@H](C4)[C@@H]3[C@@H](C)[C@@H]2c2cn(Cc3ccccc3)c3ncccc23)cc1,·,18.6,·,-8.9,·,1.4,·
O=C(NN=C1C2CC3CC1CC(Cl)(C3)C2)c1ccccn1,-3.3,6.7,-11.7,-15.4,-137.3,10.9,·
CCC(=O)Nc1ccc(OCc2nc3ccccc3s2)cc1,-150.0,-204.4,12.5,-78.9,-124.7,-213.5,-92.8

# High-throughput results: PubChem, several laboratories
